Experimental data published in PubChem BioAssay AID1259249 (Broad Institute, 2017).
Several values for one entry are separate records, joined by “and”; a condition that tells them apart may be missing. Equal entries are not always repeated. The whole screen tested about 86,000 compounds, of which about 220 (0.26%) were called active. This excerpt belongs to a sample that is enriched for actives. Unmarked numbers belong to inactive results.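 How the source made its calls: active means mean growth activity at or below -80% and every replicate also at or below -80%; inconclusive means mean at or below -80% but some replicate above -80%; inactive means mean growth activity above -80%.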

Assay: blockers of Clostridium difficile growth – HTS, primary screen (AID 1259249);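 further: 0% = DMSO wells and -100% = levofloxacin 16 µg/mL wells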
Details: Clostridium difficile clinical isolate growth, OD600, 24 h; hits give low values; screened at 16 µg/mL (by protocol)

SMILES	growth activity, negative = inhibition
O=C(c1cccc(F)c1)N1CC[C@@H]2[C@H](CO)Nc3ccc(C#Cc4ccccc4)cc3[C@@H]21	0.292%
COc1ccccc1S(=O)(=O)N1C[C@@H]2N[C@H](C1)C2c1ccc(-c2cccc(C)c2)cc1 (some centres undefined)	66.4% and 49%
O=C(C1CCOCC1)N1CC(=O)N2[C@H](CO)[C@H](c3ccc(C#Cc4cccc(F)c4)cc3)[C@H]2C1	-20.7%
COCC(=O)N1CC2(C1)[C@@H](c1ccc(-c3cccc(F)c3)cc1)[C@@H](CO)N2C(=O)COC	-0.178%
O=C(C1CCCC1)N1CC(=O)N2[C@H](C1)[C@@H](c1ccc(-c3ccccc3F)cc1)[C@@H]2CO	2.69%
O=C(CN1CCOCC1)NCC[C@@H]1CC[C@@H](NC(=O)Nc2ccccc2)[C@H](CO)O1	0.549%
COc1ccc(C#Cc2cnc3c(c2)C(=O)N([C@H](C)CO)C[C@@H](C)[C@H](CN(C)C(=O)Nc2cccc(OC)c2)O3)cc1	-9.72%
COc1ccc2c3c([nH]c2c1)[C@@H](CO)N(C(C)=O)CC31CN(C(=O)Nc2ccc(F)cc2)C1	1.62%
CCCNC(=O)N1CC2(CCN(Cc3ccc(F)cc3)CC2)c2c([nH]c3cc(OC)ccc23)[C@@H]1CO	-2.16%
O=C(C[C@H]1CC[C@H]2[C@@H](COC[C@H](O)CN2C(=O)Nc2ccc(Cl)cc2)O1)NCC1CC1	7.11%
CN(C)CC#Cc1ccc([C@H]2[C@H]3CN(C(=O)c4cccc(F)c4)CC(=O)N3[C@H]2CO)cc1	2.12%
COc1cccc(NC(=O)N(C)C[C@H]2Oc3cc(/C=C/c4ccccc4)ccc3S(=O)(=O)N([C@H](C)CO)C[C@@H]2C)c1	5.84%
C[C@@H]1CCCCO[C@H](CN(C)C(=O)NC2CCCCC2)[C@H](C)CN([C@H](C)CO)C(=O)c2cc(NC(=O)c3ccncc3)ccc2O1	-3.74%
C[C@@H]1CN([C@H](C)CO)S(=O)(=O)c2ccc(C3=CCCC3)cc2O[C@H]1CN(C)C(=O)CC1CC1	3.03%
COc1ccc2c3c(n(C)c2c1)[C@@H](CO)N(C)CC31CN(CC2CC2)C1	1.27%
CCCNC(=O)N1CCC2(CC1)CN(C(=O)CN1CCOCC1)[C@H](CO)c1[nH]c3cc(OC)ccc3c12	5.44%
C[C@@H]1CCCCO[C@H](CN(C)Cc2ccc(C(F)(F)F)cc2)[C@H](C)CN([C@@H](C)CO)C(=O)c2cc(N(C)C)ccc2O1	3.85%
CO[C@@H]1CN(C)C(=O)c2cc(NC(=O)C3CC3)ccc2OC[C@@H](C)N(C(=O)c2ccccc2F)C[C@@H]1C	-0.472%
Cc1ccccc1S(=O)(=O)N1C[C@@H]2N[C@H](C1)C2c1ccc(-c2cccc(C(=O)N(C)C)c2)cc1 (some centres undefined)	4.24%
O=C(Cc1cccnc1)N1CC(=O)N2[C@@H](CO)[C@@H](c3ccc(C#CC4CCCC4)cc3)[C@@H]2C1	-15.5%
Cc1noc(C)c1S(=O)(=O)N(C)C[C@@H]1OCCCC[C@@H](C)Oc2ccc(NC(=O)c3ccccc3)cc2C(=O)N([C@H](C)CO)C[C@H]1C	5.17%
COc1ccc2c3c(n(C)c2c1)[C@H](CO)N(Cc1ccccc1)CC31CN(C(=O)c2ccccc2F)C1	20.3%

SMILES	growth activity, negative = inhibition
CCCc1cn(CC[C@@H]2CC[C@@H](NC(=O)C3CC3)[C@H](CO)O2)nn1	-2.37%
CN(C)CC(=O)N[C@@H]1CC[C@H](CC(=O)NCc2ccc(Cl)cc2)O[C@H]1CO	3.53%
CCO[C@H]1OC(C(=O)N2CCCCCCC2)=C[C@@H](c2ccc(C(F)(F)F)cc2)[C@@H]1CCCO	9.8%
C[C@@H]1CCCCO[C@@H](CN(C)C(=O)CCC(F)(F)F)[C@H](C)CN([C@@H](C)CO)C(=O)c2cc(NC(=O)CCCN(C)C)ccc2O1	2.21%
COc1ccc(C#Cc2ccc([C@@H]3[C@H](CO)N4C(=O)CN(C(C)=O)C[C@@H]34)cc2)cc1	-6.73%
COc1cccc(S(=O)(=O)N2[C@@H]3CNC[C@H]2C3c2ccc(-c3ccccc3OC)cc2)c1 (some centres undefined)	17.5% and 1.35%
COc1ccc(S(=O)(=O)NC[C@@H]2CC[C@@H]3[C@@H](CN3Cc3cc(F)ccc3F)O2)cc1	-8.36%
O=C(CC1CC1)N1[C@@H](CO)[C@@H](c2ccccc2)C12CN(S(=O)(=O)c1ccccc1)C2	1.02%
CCCNC(=O)N1C[C@H](C)[C@@H](OC)CN(C)C(=O)c2ccc(NS(=O)(=O)CC(F)(F)F)cc2OC[C@@H]1C	-2.19%
CCCC(=O)Nc1ccc2c(c1)OC[C@H](C)N(C(=O)CC)C[C@H](C)[C@@H](OC)CN(C)C2=O	-5.26%
COc1ccc(CN(C)C[C@H]2OCc3cn(nn3)CCCC(=O)N([C@@H](C)CO)C[C@@H]2C)cc1	-0.425%
O=C(C[C@H]1CC[C@H]2[C@@H](COC[C@@H](O)CN2CC2CCCC2)O1)NCC1CC1	-1.93%
CN1c2ccc(-c3cccc(F)c3)cc2[C@H]2[C@H](CCN2C(=O)c2cccc(F)c2)[C@H]1CO	-1.71%
O=C(O)C[C@@H]1CC[C@H](NC(=O)CCN2CCCCC2)[C@H](CO)O1	-9.12%
O=C(N[C@H]1CC[C@H](CCNS(=O)(=O)c2ccc(F)cc2)O[C@H]1CO)c1cccc(F)c1	-5.13%
CC=Cc1ccc2n(c1=O)C[C@H]1[C@H](CO)[C@@H](C(=O)NCCc3cn(C)cn3)[C@@H]2N1C(=O)CC (mixture of isomers)	1.45%
O=C(Cc1cccnc1)N1CC(=O)N2[C@@H](CO)[C@H](c3ccc(C#CC4CC4)cc3)[C@@H]2C1	-8.63%
C/C=C/c1ccc([C@H]2[C@@H](CO)N(C(=O)CC)[C@H]2CN(C)C(=O)C2CC2)cc1	-2.06%
COc1ccc(CN(C)C[C@@H]2OCCCC[C@@H](C)Oc3ccc(NC(=O)Nc4ccc(C(F)(F)F)cc4)cc3C(=O)N([C@H](C)CO)C[C@H]2C)cc1	-85.2% (active)
COc1ccc2c3c(n(C)c2c1)[C@H](CO)N(S(=O)(=O)c1ccc(C)cc1)CC31CCN(C(=O)c2ccccn2)CC1	3.65%
C[C@H](O)C#Cc1cnc2c(c1)C(=O)N([C@H](C)CO)C[C@@H](C)[C@@H](CN(C)C(=O)Nc1ccc(C(F)(F)F)cc1)O2	4.02%
CO[C@H]1CN(C)C(=O)c2ccc(NS(=O)(=O)c3ccccc3)cc2OC[C@H](C)N(Cc2nccs2)C[C@@H]1C	1.37%

SMILES	growth activity, negative = inhibition
O=C(Nc1cc(F)ccc1F)N1C[C@H]2[C@@H](c3ccccc31)[C@@H](CO)N2CC1CCCC1	8.3%
COc1ccc(C#Cc2cccc(-c3nc(C(=O)O)cc4c3[C@@H](CCO)N(S(=O)C(C)(C)C)C4)c2)cc1OC (some centres undefined)	-2.07%
O=C(C[C@@H]1CC[C@@H](NC(=O)c2cccnc2)[C@H](CO)O1)NCCN1CCCCC1	-5.37%
CC(=O)N1[C@H](CO)[C@H](c2ccccc2)[C@H]1CN(C(=O)c1ccccc1F)C(C)C	2.62%
C[C@H]1CN([C@@H](C)CO)C(=O)c2cc(C#CC3CCCC3)cnc2O[C@@H]1CN(C)C(=O)Cc1ccccn1	-9.22%
CCCC(=O)Nc1ccc2c(c1)OC[C@H](C)N(Cc1ccc(F)cc1)C[C@H](C)[C@H](OC)CN(C)C2=O	-2.55%
CO[C@@H]1CN(C)C(=O)c2ccc(NS(=O)(=O)c3ccc(Cl)cc3)cc2OC[C@@H](C)N(C)C[C@@H]1C	-1.74%
COCC#Cc1ccc([C@@H]2[C@H](CO)N3C(=O)CN(C(=O)C4CCC4)C[C@@H]23)cc1	-5.13%
O=C(Nc1ccc(F)cc1)N1C[C@@H]2[C@H](c3ccccc31)[C@H](CO)N2Cc1ccccc1	3.9%
COc1ccc(NC(=O)Nc2ccc3c(c2)C(=O)N([C@@H](C)CO)C[C@H](C)[C@H](CN(C)Cc2ccc(C(F)(F)F)cc2)OCCCC[C@H](C)O3)cc1	0.631%
O=C(C[C@H]1C=C[C@H](NC(=O)Nc2cc(F)ccc2F)[C@@H](CO)O1)NCc1ccccn1	-1.08%
CCS(=O)(=O)N1CC(=O)N2[C@H](CO)[C@@H](c3ccc(C#Cc4cccc(F)c4)cc3)[C@@H]2C1	-11.9%
COc1ccc2c3c([nH]c2c1)[C@@H](CO)N(C(=O)c1ccccc1)CC31CCN(Cc2cccnc2)CC1	3.57%
CO[C@H]1CN(C)C(=O)c2ccc(NC(=O)C3CCCC3)cc2OC[C@H](C)N(C(=O)CC2CC2)C[C@@H]1C	-4%
CCCC(=O)Nc1ccc2c(c1)C(=O)N(C)[C@H]1CC[C@@H](CC(=O)NCC(F)(F)F)O[C@@H]1CO2	4.45%
C[C@@H]1CN([C@@H](C)CO)C(=O)c2cc(NC(=O)Nc3ccc4c(c3)OCO4)ccc2O[C@@H](C)CCCCO[C@H]1CN(C)C(=O)Nc1ccc(C(F)(F)F)cc1	3.76%
O=C(c1cccc(F)c1)N1CC[C@@H]2[C@H](CO)Nc3ccc(-c4ccccc4)cc3[C@@H]21	6.91%
CCCNC(=O)N1CC2(C1)[C@H](c1ccccc1)[C@@H](CO)N2Cc1cccc(Cl)c1	17%
CC(=O)N1CC[C@@H]2[C@H](CO)Nc3ccc(C#Cc4ccccc4F)cc3[C@@H]21	-13.8%
C[C@H]1CN([C@@H](C)CO)C(=O)c2cc(C#CC3CCCCC3)cnc2O[C@@H]1CN(C)C(=O)Cc1ccccn1	-14%
